Measured values: PubChem BioAssay (NCATS)
Unmarked numbers belong to inactive results. Inconclusive results are not listed. Entries that show only a call come without a potency. Active and inactive are the calls of the source. The call rests on the fitted dose curve; in most records, active means well fitted curve in the direction sought with a large enough effect; inconclusive means small, poorly fitted or top-dose-only effect, or another doubt; inactive means no such curve, though single readings can be large; an effect the other way counts as inactive or inconclusive.

Experiments:
[1] = target: Glutathione peroxidase 1 (Homo sapiens) (UniProt P07203); experiment: Primary qHTS Assay for Inhibitors of Recombinant Selenoprotein Glutathione Peroxidase 1 (GPX1) (AID 1845191); settings: recombinant GPX1, GR-coupled NADPH fluorescence, 15 min; series mostly up to 27.7 µM; further: nearly all actives have a fitted effect of over 65% in size
How it was run: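 NADPH consumption tracked by fluorescence at 340/450 nm between t=0 and t=15 min, room temperature. Final mix: 10 nM GPX1, 100 nM glutathione reductase, 1 mM GSH, 0.5 mM NADPH, 0.5 mM cumene hydroperoxide, 0.01% BSA; 30 min compound–enzyme preincubation.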

[2] = target: Phospholipid hydroperoxide glutathione peroxidase GPX4 (Homo sapiens) (UniProt P36969); experiment: Primary qHTS Assay for Inhibitors of Recombinant Selenoprotein Glutathione Peroxidase 4 (GPX4) (AID 1845192); settings: recombinant GPX4, GR-coupled NADPH fluorescence, 15 min; series mostly up to 27.8 µM; further: nearly all actives have a fitted effect of over 65% in size
How it was run: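 NADPH consumption followed by fluorescence at 340/450 nm, t=0 and after 15 min at room temperature. Reaction started with cumene hydroperoxide (0.5 mM final) after 30 min compound–GPX4 preincubation; final 200 nM GPX4, 100 nM GR, 1 mM GSH, 0.5 mM NADPH.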

[3] = target: Luciferin 4-monooxygenase (Photinus pyralis) (UniProt P08659); experiment: Primary firefly luciferase (FLuc) qHTS assay for identification of artifact compounds. (AID 1845220); settings: purified firefly luciferase, luminescence, 5 min; series mostly up to 54.1 µM; further: nearly all actives have a fitted effect of over 60% in size
How it was run: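 Cell-free, 1536-well qHTS. Buffer pH 7.6 with 0.01% Tween-20 and 0.05% BSA; 10 uM D-luciferin, 10 uM ATP; 10 nM P. pyralis luciferase; luminescence after 5 min.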

[4] = Primary fluorescence-based thiol-reactive (MSTI) qHTS assay for identification of artifact compounds. (AID 1845221); settings: MSTI thiol-reactivity probe, 1 h; series mostly up to 53.8 µM; further: nearly all actives have a fitted effect of over 65% in size; further: potency means the concentration at half of the fitted maximal effect;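 on activity change, negative = thiol reactive: thiol-reactive compounds lower the probe fluorescence signal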
How it was run: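 Compounds were incubated 1 h at room temperature in the dark with the MSTI probe (4 uM) in PBS pH 7.4, 2% DMSO. Signals were normalized between Acetyl-MSTI and MSTI.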

[5] = tested on: Nanoluciferase (engineered Oplophorus gracilirostris luciferase); experiment: Primary Nanoluciferase (NLuc) qHTS assay for identification of artifact compounds. (AID 1845222); settings: NLuc-conditioned medium, Nano-Glo luminescence, 5 min; series mostly up to 54.1 µM
How it was run: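 Compounds are pinned into diluted (1:55) conditioned medium of NLuc-expressing S16 cells and held 15 min at room temperature protected from light. Nano-Glo substrate follows, and luminescence is read 5 min later.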

Sequence of Phospholipid hydroperoxide glutathione peroxidase GPX4 (Homo sapiens) (P36969 whole entry, looked up): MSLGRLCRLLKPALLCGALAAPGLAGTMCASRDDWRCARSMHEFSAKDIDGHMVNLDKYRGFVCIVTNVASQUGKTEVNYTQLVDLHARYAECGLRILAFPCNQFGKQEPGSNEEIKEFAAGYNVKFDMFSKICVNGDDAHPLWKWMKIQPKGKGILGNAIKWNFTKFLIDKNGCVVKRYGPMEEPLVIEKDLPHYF
Sequence of Glutathione peroxidase 1 (Homo sapiens) (P07203 whole entry, looked up): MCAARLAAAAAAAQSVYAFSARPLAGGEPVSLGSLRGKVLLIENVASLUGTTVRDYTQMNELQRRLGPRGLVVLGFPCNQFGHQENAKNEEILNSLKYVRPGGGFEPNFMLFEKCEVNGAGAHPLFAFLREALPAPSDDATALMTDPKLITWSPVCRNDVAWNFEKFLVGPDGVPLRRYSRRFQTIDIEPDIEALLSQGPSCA

Structure (SMILES) | Potency [1] | Potency [2] | Potency [3] | Potency [4] | Potency [5] | activity change, negative = inhibition [3] | activity change, negative = thiol reactive [4] | activity, negative = inhibition [5]
C/C=C1\[C@H](O[C@@H]2O[C@H](CO)[C@@H](O)[C@H](O)[C@H]2O)OC=C(C(=O)OCCc2ccc(O)cc2)[C@H]1CC(=O)OCCc1ccc(O)cc1 | inactive | inactive | inactive | inactive | inactive |  |  | 
CC(C)=C1C[C@@]2(C)C(=CC1=O)CC[C@@H](O)[C@@H]2C | inactive | inactive | inactive | inactive | inactive |  |  | 
C[C@]1(OC(=O)/C=C/c2ccccc2)C[C@@H](O)[C@]2(O)C=CO[C@@H](O[C@@H]3O[C@H](CO)[C@@H](O)[C@H](O)[C@H]3O)[C@@H]21 | inactive | inactive | inactive | inactive | inactive |  |  | 
COc1c2c(c(C)c3c1C(=O)OC3)OC1(C)CC(O)C34OC(O)(CCC3(C)C1C2)OC4(C)C (stereo not given) | inactive | inactive | inactive | inactive | inactive |  |  | 
COc1cccc(CNc2ccc(S(=O)(=O)Nc3nc4ccccc4s3)cc2)c1O | inactive | inactive | inactive | inactive | inactive |  |  | 
COc1c(C)c(OCC=C(C)C)cc2c1COC2=O | inactive | inactive | inactive | inactive | inactive |  |  | 
CSCC1OC(n2cnc3c(N)ncnc32)C(O)C1O (stereo not given) | inactive | inactive | inactive | inactive | inactive |  |  | 
CC1(C)C=Cc2c(ccc3c2[N+]([O-])=C2C3(O)CC34NC(=O)C5(CCCN5C3=O)CC4C2(C)C)O1 (stereo not given) | inactive | inactive | inactive | 4.12 µM (active) | inactive |  |  | 
C=C1CC[C@@]2(OC1)O[C@H]1CC3[C@@H]4CC=C5C[C@H](O[C@H]6OC[C@@H](O)C(O)[C@@H]6O[C@@H]6O[C@@H](C)[C@H](O)[C@@H](O[C@@H]7O[C@H](CO)[C@@H](O)[C@H](O)[C@H]7O)[C@H]6O)C[C@@H](O)[C@]5(C)C4CC[C@]3(C)[C@H]1[C@@H]2C (stereo not given in full) | inactive | inactive |  |  |  | -10.8% [at 11.6 µM] | 124% [at 11.5 µM] | -1.92% [at 11.6 µM]
